# According to PubChem BioAssay (NCI):
# Compounds without any hit were thinned out: in the full panel of roughly 83,000, 20% have a hit.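 Step 1: grow cells in 96-well plates. Step 2: add test compound at a single concentration. Step 3: incubate 48 h. Step 4: record percent growth.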 Unmarked numbers belong to inactive results. The source made the active and inactive calls. How the source made its calls: active means growth percent below 10; inactive means the rest.
# Tested on: HL-60(TB) leukemia
# Assay: NCI-60 one-dose screen, 48 h (100 = growth as untreated, 0 = no growth, -100 = all killed)
# Conditions: 10 µM unless noted
row,SMILES,growth
1,O=S(=O)(Nc1ccc(-n2cnc3cc(-c4ccc(O)cc4)ccc32)cc1)C1CC1,56.9%
2,COc1cc(C2N=C(NNc3ccccc3)NC(C)=C2C(C)=O)ccc1O (centres undefined),92.3%
3,Nc1ccc(Nc2ncnc3sc4c(c23)CCN(Cc2ccccc2)C4)cc1,102%
4,O=[N+]([O-])c1ccc(NC(=S)NNC(=S)Nc2ccc(F)cc2)cc1,84.8%
5,CN(C)CCCOc1c2ccc(Cl)cc2nc2c1oc1ccc(Cl)cc12,18.9%
6,COc1cc(OC)c(C2C(Cl)C(=O)N2Nc2ncnc3ccccc23)cc1OC (centres undefined),108%
7,CCN(CC)c1ccc2cc(C(=O)NCCOCCOCCOCCn3cc(CCC(=O)Nc4ccc(C(=O)c5ccc(NC(=O)OC(C)(C)C)cc5)cc4)nn3)c(=O)oc2c1,37%
8,Cc1cc(=O)[nH]c(O)c1C#N,100%
9,CN(C)C(=O)c1cc(-c2ccc3ncnc(NCc4ccccc4)c3c2)cnc1N,116%
10,Cc1noc(C)c1CSc1nc2ccccc2n1-c1ccccc1,111%
11,CCCC(=O)NC(c1cccnc1)c1cc(C)c2cccnc2c1O (centres undefined),1.38% (active)
12,C#C[C@]1(O)CC[C@H]2[C@@H]3CC=C4c5sc(Nc6ccc(C)cn6)nc5CC[C@]4(C)[C@H]3CC[C@@]21C,-43.3% (active)
13,CCOc1ccccc1NC1=C(Cl)C(=O)c2nc(C)ccc2C1=O,-36.8% (active)
14,COc1cc2oc(-c3cccc(NC(=O)c4cc(NC(=O)[C@H](C)NC(=O)OC(C)(C)C)ccc4C)c3)cc(=O)c2c(OC)c1OC,62.6%
15,COc1ccc(-n2c(SCC(=O)Nc3ccc(-c4nc5ccccc5[nH]4)cc3)nc3ccccc3c2=O)cc1,45.6%
16,O=C1C2=C(C(=O)c3c(O)cccc31)C(c1ccco1)c1sc(=O)[nH]c1S2 (centres undefined),-17.6% (active)
17,O=C1c2c(c3c4cc(Br)ccc4[nH]c3c3ccc4ccccc4c23)C(=O)N1CCO,96.7%

row,SMILES,growth
1,COc1ccc2c(c1)c(CC(=O)[Se]CC(=O)O)c(C)n2C(=O)c1ccc(Cl)cc1,53.7%
2,C#CCn1cccc1CNc1ccc(OC)cc1,-63.1% (active)
3,C#C[C@]1(O)CC[C@H]2[C@@H]3CC=C4c5sc(Nc6cccc(C)n6)nc5CC[C@]4(C)[C@H]3CC[C@@]21C,-8.95% (active)
4,CSc1ccc(/C(=N/N=C(N)N)c2ccccc2)cc1,-17.1% (active)
5,CCCC[n+]1ccc(SCC(=O)n2ccc3ccccc32)c2ccccc21,86.8%
6,CN(C)S(=O)(=O)c1ccc(-c2nc(C(Cl)Cl)nc3cc(-c4ccccc4)nn23)cc1,71.1%
7,C#CCOc1ccc(-c2csc(NC(=O)C=C)n2)cc1NS(=O)(=O)c1cccc2c(N(C)C)cccc12,-4.97% (active)
8,O=C1c2c(c3c4cccnc4[nH]c3c3ccc4ccccc4c23)C(=O)N1CCN1CCNCC1,64.2%
9,CCC(CC)n1c(=O)c(SC2=NC3C(NN2)N(CC)C(=O)N3CC)c(C(=O)O)c2ccccc21 (centres undefined),0.469% (active)
10,Nc1nc(N)c2c(n1)NC(c1ccccc1)CC(c1ccc(Nc3nc(NCCO)nc(Nc4ccc(Cl)cc4)n3)cc1)=N2 (centres undefined),2.55% (active)
11,COC[C@]12CC[C@@H](C)[C@H](C)[C@H]1C1=CC[C@@H]3[C@@]4(C)CCCNC(C)(C)[C@@H]4CC[C@@]3(C)[C@]1(C)CC2,-47.1% (active)
12,COc1cc(/C=N\NC(=O)c2ccc3nc(-c4ccc(Br)cc4)[nH]c3c2)cc(OC)c1OC,27%
13,CC[C@H](C)[C@H]1NC(=O)[C@@H]([C@H](O)C(C)C)NC(=O)[C@@H](C)N(C)C(=O)[C@H](C)N(C)C(=O)[C@H](CC(C)C)NC(=O)[C@H](CC(C)C)N(C)C(=O)[C@H](C)N(C)C1=O,-19.4% (active)
14,O=C(Nc1cccc(-c2nc(-c3ccc(NC(=O)c4cccnc4)cc3Cl)no2)c1)Nc1ccc(NC(=O)C2CC2)c(C(F)(F)F)c1,-41.5% (active)
15,COC[C@@]1(C)CC[C@]2(C)CC[C@]3(C)C(=CC[C@@H]4[C@@]5(C)CCCNC(C)(C)[C@@H]5CC[C@]43C)C2C1 (some centres undefined),48.3%
16,CC(C)(O)c1cncc(-c2ccc3ncc(C#N)c(N4CCc5cc(F)c(Cl)cc54)c3c2)c1,11.5%
17,CC(=O)c1c([Si](C)(C)C)c2cc(C#N)ccn2c1C(=O)c1ccc(Br)cc1,97.8%
